Where “and” joins values, the source holds several entries; their conditions need not be identical. Identical values can stand only once. Screen size: about 16,000 compounds; about 4,000 (25%) were called active. Roughly 26% stayed inconclusive and do not appear here. Calls follow the shape of the dose curve; as a rule, active = well fitted curve in the direction sought with a large enough effect; inconclusive = small, poorly fitted or top-dose-only effect, or effect the other way; inactive = no such curve, though single readings can be large or run the other way. Not all results are given here.
biological target: Cytochrome P450 2C9 (Homo sapiens) (UniProt P11712); experiment: Cytochrome panel assay with activity outcomes; settings: recombinant CYP, pro-luciferin dealkylation, luminescence, p450-cyp2c9; series mostly up to 57.1 µM
Sequence (P11712 whole entry, looked up): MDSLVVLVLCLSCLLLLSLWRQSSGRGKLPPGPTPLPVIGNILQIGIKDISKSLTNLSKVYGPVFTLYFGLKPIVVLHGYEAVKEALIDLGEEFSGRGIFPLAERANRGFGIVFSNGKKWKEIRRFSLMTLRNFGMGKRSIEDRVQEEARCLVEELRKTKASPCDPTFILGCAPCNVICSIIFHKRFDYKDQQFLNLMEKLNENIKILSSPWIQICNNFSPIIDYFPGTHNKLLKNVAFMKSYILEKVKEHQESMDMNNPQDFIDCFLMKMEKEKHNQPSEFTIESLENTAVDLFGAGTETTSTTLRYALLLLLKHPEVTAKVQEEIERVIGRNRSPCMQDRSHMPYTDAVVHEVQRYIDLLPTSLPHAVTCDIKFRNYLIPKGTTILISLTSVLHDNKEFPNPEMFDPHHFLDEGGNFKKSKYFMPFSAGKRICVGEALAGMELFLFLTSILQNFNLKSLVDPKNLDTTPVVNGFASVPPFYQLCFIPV
% is scaled to controls: 0 for no effect and ±100 for the full control effect.

activity, negative = inhibition, inactive:
O=C1[C@H]2[C@H]3[C@H](O)[C@H](O)C/C(=N/OCc4ccccc4)[C@H]3CC[C@@H]2C(=O)N1C[C@@H]1CCCO1 -4.81% [at 11.4 µM]
CN(C)C(=O)c1ccc(-c2nc(-n3ccnc3)c3ccccc3n2)cc1 -0.507% [at 2.29 µM]
O=S(=O)(O)c1ccc(N=Nc2ccc3c(S(=O)(=O)O)cccc3c2O)c2ccccc12 -12.3% [at 11.4 µM]
O=C(O)c1ccc(C(=O)c2ccccc2)c(C(=O)O)c1 21.8% [at 11.4 µM]
Cc1cccc(CNc2cc(-c3ccc(C(=O)N(C)C)cc3)ncn2)c1 5.16% [at 2.29 µM]
CN(Cc1ccco1)c1cc(-c2cccnc2)ncn1 2.79% [at 2.29 µM]
Nc1ccn([C@H]2O[C@@H](COP(=O)(O)O)[C@@H](O)[C@H]2O)c(=O)n1 -6.67% [at 11.4 µM]
O=C1CC[C@](CCc2nc3ccccc3[nH]2)(c2ccccc2)C(=O)N1 -12.8% [at 11.4 µM]
N[C@@](CCc1ccccc1)(C(=O)O)c1ccccc1 -3.36% [at 11.4 µM]
O=c1c[n+](CCCC[n+]2cc(=O)o[nH]2)[nH]o1 10.6% [at 11.4 µM]
COc1ccc2nccc(SCC(=O)O)c2c1 -6.85% [at 11.4 µM]
Cc1ccc(S(=O)(=O)N[C@@H]2COC(=O)C/C=C\[C@H](C)COC(=O)N[C@@H](C)C(=O)C/C=C\[C@H]2C)cc1 7.18% [at 11.4 µM]
c1ccc(CNc2ccnc(-c3ccoc3)n2)cc1 -18.3% [at 2.29 µM]
Cc1cnc(CNc2cc(-c3ccccc3CN(C)C)ncn2)cn1 10.9% [at 2.29 µM]
OC[C@@H]1O[C@@H](O)[C@H](N=Cc2ccc3c(c2)OCO3)[C@@H](O)[C@@H]1O 12.1% [at 11.4 µM]
c1cncc(-c2ccc3ncnc(NC4CCNCC4)c3c2)c1 12.8% [at 2.29 µM]
Cc1ccccc1-c1nccc(NCCN2CCOCC2)n1 15.8% [at 2.29 µM]
COc1ccccc1-c1nccc(NCc2ccccc2)n1 4.32% [at 2.29 µM]
Oc1ccc(Cn2c(-c3ccc(O)cc3)nc3ccccc32)cc1 9.3% [at 11.4 µM]
C[C@@H]1/C=C\CC(=O)OC[C@H]2O[C@@H](C=C[C@@H]2O)[C@H](C)/C=C\CC(=O)OC[C@H]2O[C@H]1C=C[C@@H]2O -9.33% [at 11.4 µM]

AC50, active:
CCn1c2ccccc2c2cnc(N=CN(C)C)c(C#N)c21 14.1 µM
COc1ccc(NC(=O)CC2C(=O)N(c3cccc(OC)c3)C(=O)N2C2CCCCC2)cc1 (stereo unspecified) 15.8 µM
O=C(c1ccncc1)N1CCC2(CC1)CCN(c1ccccn1)CC2 10 µM
O=C(CCCCCn1c(=O)[nH]c2ccsc2c1=O)NCc1ccc2c(c1)OCO2 4.47 µM
CCOC(=O)c1nn(-c2ccccc2)c(-c2ccccc2)c1C(=O)c1ccccc1 10 µM
CCNC(=S)NNC(=O)c1cc(C2CC2)nc2ccccc12 2 µM
CS(=O)(=O)c1nc(-c2ccccc2)cc(-c2ccccc2)c1C#N 0.282 µM
O=C(Nc1ccccc1)N(Cc1ccccc1)CC(O)C(F)(F)F (stereo unspecified) 12.6 µM
O=C(CSc1ccc(Cl)cc1)Nc1cccc(-c2nc3ncccc3o2)c1 3.16 µM
CC(/C=N/NC(=O)Cc1cccs1)=C\c1ccco1 7.94 µM
Cc1cc(O)c(-c2cc(O)c(C)cc2O)cc1O 1.26 µM
N#CCCn1c(=O)c(CCc2ccccc2)nc2cnc(Oc3cccc(Cl)c3)nc21 3.16 µM
S=C(S)O[C@@H]1C[C@@H]2C[C@H]1[C@@H]1CCC[C@H]21 3.98 µM
CC(=O)Nc1ccc(S(=O)(=O)NC2(C(F)(F)F)NC(=O)N(c3ccc(Cl)cc3)C2=O)cc1 (stereo unspecified) 10 µM
Cc1ccccc1Cn1nc(C)c(NC(=O)c2sc3ccccc3c2Cl)c1C 7.08 µM
COCCn1c(=O)cnc2cnc(Oc3cccc(Cl)c3)nc21 15.8 µM
Cc1nnc(-c2cnn(-c3ccccc3)c2N)n1Cc1ccc(F)cc1 15.8 µM
O=C(CSc1nc2ccccc2s1)N1c2ccccc2Sc2ccc(C(F)(F)F)cc21 3.55 µM
COc1ccc(Oc2ncc3nc(CCc4ccccc4)c(=O)n(C)c3n2)cc1 10 µM
COc1ccccc1N1CCN(C(=O)C(NS(=O)(=O)c2cccs2)c2ccccc2)CC1 (stereo unspecified) 11.2 µM
CC(=O)Nc1c2c3c(cccc3n(C)c1=O)C(=O)c1ccccc1-2 15.8 µM
CCOCC(=O)Nc1cc(C(=O)Nc2ccccc2)ccc1Cl 5.62 µM
O=C(NC1CCCCC1)C(c1cccs1)N(Cc1cccs1)C(=O)c1ccco1 (stereo unspecified) 8.91 µM
c1ccc(SCCc2ccncc2)cc1 1.12 µM and 1.26 µM
CCN(CC)Cc1c(O)ccc2c(=O)c(Oc3ccccc3OC)coc12 7.94 µM
COC(=O)c1[nH]c2cc(OC)ccc2c1NC(=O)c1ccc2c(c1)OCO2 3.55 µM
COC(=O)[C@@]1(Cc2ccccc2)[C@H]2c3cc(C(=O)N4CCCC4)n(Cc4c(CO)[nH]cc(C)c4=O)c3C[C@H]2CN1C(=O)c1ccccc1 1 µM
Cc1ccc(NC(=O)NCCCc2ccccc2)cc1 11.2 µM
CCC(C)c1ccc(Nc2ncccc2C#N)cc1 (stereo unspecified) 17.8 µM
COc1ccc([C@@H]2CC(=O)c3c(O)cc(O)cc3O2)cc1O 10 µM
CSc1nc(N)nc(-c2cccs2)c1C#N 7.08 µM
CCCc1[nH]nc2c1C(c1ccncc1)C(C#N)=C(N)O2 (stereo unspecified) 2.51 µM
CC1CCCC(n2c(=S)[nH]c3ccccc3c2=O)C1C (stereo unspecified) 3.55 µM
Cc1c2cccc(Sc3ccccc3)c2c2c3c(cccc13)[S+](c1ccccc1)C2 (stereo unspecified) 2.51 µM
CCn1c(O)c(/C=C2\C=Nc3ccccc32)sc1=Nc1ccc(C)cc1 2.24 µM
Cc1cc(-c2n[nH]c(=S)o2)c(C)n1-c1ccccc1 12.6 µM
COc1ccc2[nH]cc(CCNc3ncncc3-c3ccccc3C(F)(F)F)c2c1 0.1 µM
N#Cc1c(-c2ccccc2)ccnc1Oc1ccccc1 7.08 µM
Cc1sc(=NC(=O)c2ccco2)n(C)c1-c1ccc(F)cc1 8.91 µM

AC50, inactive:
Cc1ccc(-c2c(C)sc(NC(=O)C3C4CCC(O4)C3C(=O)O)c2C(=O)OC(C)C)cc1 (stereo unspecified)
O=c1c(-c2cc(F)cc(F)c2)nc2cnc(N3CCOCC3)nc2n1-c1ccccc1
O=C(c1cc(C(F)(F)F)cc(C(F)(F)F)c1)N1CCC[C@@]2(CCN(c3ccncc3)C2)C1
CSC(=N)N
c1ccc(CN2CCC3(CCCc4ccccc43)CC2)cc1
Cc1cccc(NC(=O)c2cc(N3C(=O)CCC3=O)ccc2Cl)n1
Cc1cccc(Sc2c([N+](=O)[O-])ncn2C)n1
CCn1c(O)c(/C=N/N=C2CCCC2)c2ccc(C3=NNC(=O)CC3)cc21
O=C1C2CCC(C(O)C2)N1Cc1ccccc1 (stereo unspecified)
CC(=O)c1cc(C)ccc1OC(=O)CCN1C(=O)C2C3c4ccccc4C(c4ccccc43)C2C1=O (stereo unspecified)
NC(=O)/C(=N\O)c1ccccc1
O=C(N/N=C/c1ccccn1)c1ccc(Br)o1
CC1=NC(C)(C)Cc2ccccc21
COc1ncc2nc(-c3ccc(Cl)cc3)c(=O)n(-c3ccccc3)c2n1
CC(=O)N[C@@H](CC(=O)O)C(=O)O
COc1ccc2c(c1)c(CC(=O)N1CCOCC1)c(C)n2C(=O)c1ccc(Cl)cc1
COc1ccccc1CN1CCC2(CC1)CCN(C(=O)c1c(C)noc1C)CC2
Cc1nn(CC(=O)NCCN2CCOCC2)c(C)c1[N+](=O)[O-]
Cc1cccc(N/C(N)=N/c2nc(C)cc(C)n2)c1
Cc1nc2cnc(Nc3ccccc3)nc2n(CCc2ccccc2)c1=O
COc1ccc(Oc2ncc3nc(C)c(=O)n(C)c3n2)cc1
CN[C@@H]1[C@H](O[C@H]2[C@@H](O[C@@H]3[C@@H](O)[C@@H](O)[C@@H](N=C(N)N)[C@@H](O)[C@@H]3N=C(N)N)O[C@@H](C)[C@]2(O)CO)O[C@H](CO)[C@@H](O)[C@@H]1O
O=C(O)/C=C\C(=O)NCc1ccccc1
COc1ccc(N2CCN(C(=N)/C(C(C)=O)=C(\C)O)CC2)cc1
O=C(NCC1CCC(C(=O)O)CC1)OCc1ccccc1 (stereo unspecified)
Cc1cc(C)nc(Nc2ncc(O)n2-c2ccccc2)n1
CCN(CC)C(=O)CSc1nc(O)cc(=O)n1CC
O=C(NCCCN1CCOCC1)c1cc2c(s1)CSC2
CCCC[C@@H]1C[C@H]1C(NC(=O)c1ccc(-c2ccccc2)cc1)c1ccc(-c2ccccc2)cc1 (stereo partly specified)
Cn1cccc1C(=O)N1CCC[C@@]2(CCN(c3ccccn3)C2)C1
COC(=O)c1ccc(C(NC(=O)c2ccccc2)[C@]2(C)C[C@H]2C2CCCCC2)cc1 (stereo partly specified)
C=CCSc1ccsc1C(=O)O
COc1cccc(Nc2ncc3ncc(=O)n(CCC#N)c3n2)c1
CCNc1ncc2nc(C)c(=O)n(Cc3cccs3)c2n1
FC(F)(F)c1nc2ccccc2nc1N/N=C/c1ccc(Cl)cc1
Cc1cc(Nc2ccccc2)nc(N)n1
CC(=O)N1CCC2(CCN(Cc3ccccc3)CC2)CC1
CCN1CCN(CCCNC(=O)C(NC(=O)C2CCC(C)CC2)C(C)C)CC1 (stereo unspecified)
O=C1CC(N2CCOCC2)C(=O)N1c1cccc(Cl)c1 (stereo unspecified)
CCN(CC)CCNC(=O)c1cc(Cl)c(N)cc1OC
O=C(c1cc(C(F)(F)F)cc(C(F)(F)F)c1)N1CCC[C@@]2(CCN(c3ccccc3)C2)C1
Cc1cc(C)n(CCCNCC(O)c2ccccc2)n1 (stereo unspecified)
